Several values for one entry are separate records, joined by “and”; a condition that tells them apart may be missing. Equal entries are not always repeated. Results filed as inconclusive are left out. A call without a number means that no potency is given here. Activity calls are given as the source filed them. Calls come from the whole dose curve; as a rule, active = well fitted cell-killing curve with a large enough effect in the repeat runs; inconclusive = weak or mixed curves, or effect the other way; inactive = flat fitted curve, though single readings scatter.
Assay: qHTS assay to identify small molecule agonists of the estrogen receptor beta (ER-beta) signaling pathway - cell viability counter screen (AID 1259380); note: nearly all actives have a fitted effect of over 30% in size
Details: ER-beta-bla HEK293T viability, CellTiter-Glo luminescence, 16 h; series mostly up to 92.4 µM
Source text: National Center for Advancing Translational Sciences [NCATS]
NIH Chemical Genomics Center [NCGC]
U.S. Environmental Protection Agency [EPA]
National Institutes of Environmental Health Sciences [NIEHS]
National Toxicology Program [NTP]
U.S. Food and Drug Administration [FDA]
Estrogen receptor (ER), a nuclear hormone receptor, plays an important role in development, metabolic homeostasis and reproduction. Two subtypes of ER, ER-alpha and ER-beta, have similar expression patterns with some uniqueness in both types. Endocrine disrupting chemicals (EDCs) and their interactions with steroid hormone receptors like ER causes disruption of normal endocrine function. To identify the compounds that activate ER signaling, an ER beta-UAS-bla GripTite cell line (Life Technologies, Madison, WI, USA) containing a beta-lactamase reporter gene under the control of an UAS response element was used to screen Tox21 10K compound library. The cytotoxicity of the Tox21 compound library against the ER-beta-bla cell line was tested in parallel by measuring the cell viability using CellTiter-Glo assay in the same wells.
Tox21 Assay Protocol Summary:
ER-beta-UAS-bla HEK293T cells were dispensed at 2,000 cells/5 uL of assay medium containing 2% charcoal stripped FBS per well into black wall/clear-bottom 1536-well plates using a Multidrop Combi (ThermoFisher Scientific, Waltham, MA) dispenser. After the assay plates were incubated at a 37C and 5% CO2 for 6 hr, 23 nL of compounds dissolved in DMSO, positive controls or DMSO only was transferred to the assay plate by a Pintool station (Kalypsys, San Diego, CA). The plates were incubated at 37C and 5% CO2 for 16 hr. Then 1 uL of LiveBLAzerTM B/G FRET substrate was added using a BioRAPTR FRD (Flying Reagent Dispenser, Aurora Discovery, San Diego, CA) and then the plates were incubated at room temperature for 2 hours, and fluorescence intensity was measured by an Envision plate reader (PerkinElmer, Shelton, CT). For cell viability readout that measures cytotoxicity, 4 uL/well of CellTiter-Glo reagent was added into the assay plates using a FRD. After 30 min incubation at room temperature, the luminescence intensity in the plates was measured using a ViewLux (PerkinElmer) plate reader.
Potency is the fitted concentration of half-maximal effect.

| SMILES | Potency |
| --- | --- |
| CCCCCCCC/C=C\CCCCCCCCN | inactive |
| CCc1cccc(CC)c1NC(=O)CN(CC(=O)O)CC(=O)O | inactive |
| CC[N+](CC)(CC)CCOC(=O)C(C1CCCC1)C1CCCC1 | inactive |
| O=C(O)c1ccc2cc(C(=O)O)ccc2c1 | inactive |
| C=CCn1c(=O)n(CC=C)c(=O)n(CC=C)c1=O | inactive |
| CCCCNS(=O)(=O)c1ccc(C)cc1 | inactive |
| O=C(O)[C@H](O)[C@@H](O)[C@H](O[C@@H]1O[C@H](CO)[C@H](O)[C@H](O)[C@H]1O)[C@H](O)CO | inactive |
| CC(=O)OCC=C(C)C | inactive |
| C=Cc1ccccc1C=C | inactive |
| CCCC(=O)OC(C)(C)Cc1ccccc1 | inactive |
| O=C(O)c1cccc(C(F)(F)F)c1 | inactive |
| COC(=O)c1ccccc1OC | inactive |
| O=C(O)Cc1ccc2c(c1)C(=O)c1ccccc1CO2 | inactive |
| Cc1c2ccccc2c(C)c2c1ccc1ccccc12 | 30.3 µM (active) and 27.3 µM (active) |
| OC[C@@H](O)[C@@H](O)CO | inactive |
| CC(C)(C)NSc1nc2ccccc2s1 | inactive |
| CCCCCCCCCCC[C@@H](C[C@@H]1OC(=O)[C@H]1CCCCCC)OC(=O)[C@H](CC(C)C)NC=O | inactive |
| CC(C)NC[C@@H](O)COc1ccc(CC(N)=O)cc1 | inactive |
| OC1CCCc2ccccc21 (stereo not given) | inactive |
| O=[N+]([O-])c1ccc(F)c(Cl)c1 | inactive |

| SMILES | Potency |
| --- | --- |
| Cc1cc(C(C)(C)C)c(O)c(C)c1Cn1c(=O)n(Cc2c(C)cc(C(C)(C)C)c(O)c2C)c(=O)n(Cc2c(C)cc(C(C)(C)C)c(O)c2C)c1=O | inactive |
| O=c1[nH]c(=O)n([C@H]2C[C@H](O)[C@@H](CO)O2)cc1F | 0.15 µM (active) |
| COC(=O)c1ccccc1C | inactive |
| CCCCCC/C=C\CCCCCCCC(=O)O | inactive |
| CC(C)OC(=O)C(O)(CC(=O)O)CC(=O)O | inactive |
| O=C(Oc1ccccc1)Oc1ccccc1 | inactive |
| O=[N+]([O-])c1cccc(C(F)(F)F)c1 | inactive |
| CC/C=C\CCCCCO | inactive |
| c1cnccn1 | inactive |
| Nc1ccc(NCCO)c([N+](=O)[O-])c1 | inactive |
| O=[N+]([O-])c1ccc(O)cc1C(F)(F)F | inactive |
| [Cu+] | inactive |
| FC(F)(F)c1cccc(Cl)c1 | inactive |
| O=C1OC2(c3ccc(O)cc3Oc3cc(O)ccc32)c2ccc(N=C=S)cc21 | inactive |
| CCN1C(=O)c2ccccc2C1Nc1ccc(OCCN2CCCCC2)cc1 (stereo not given) | inactive |
| Cc1cc(C(C)(C)C)cc(C)c1CC1=NCCN1 | inactive |
| O=c1c(O)c(-c2ccc(O)cc2O)oc2cc(O)cc(O)c12 | inactive |
| C1CCC(SSC2CCCCC2)CC1 | inactive |
| CC(C(=O)O)c1ccc2c(c1)[nH]c1ccc(Cl)cc12 (stereo not given) | 29.8 µM (active) |
| O=c1[nH]c2ccccc2n1CCCN1CCN(C(c2ccccc2)c2ccccc2)CC1 | 11.9 µM (active) |

Source: PubChem BioAssay (Tox21)
